# In the library only some 2.1% were active in any assay of this set; here they are far more common.
# IDE cell activ = IDE (human) activation, cell-based. AID 493087. 340,000 tested, 0.073% active. P14735. HEK cells, FAbeta-B cleavage, fluorescence polarization; 0% vehicle, 100% cell-free pure enzyme wells. activation, % at 5.96 µM;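 active = activation above the mean of all tested compounds plus 3 SD, set per screening campaign, cut at about 17% in these data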
# LANA-H2B inh = blocks KSHV LANA binding to histone H2A/H2B; 320,000 tested, 0.6% active; inhibition, % (no concentration beside the values); Q9QR71; cell-free LANA-H2A/H2B peptide, fluorescence polarization; in the data active = inhibition mostly above about 10%, no sharp cut-off; inactive = mostly below about 6.7%
# Mot1-301 SUMO = SUMOylation pathway inhibition by Mot1-301 growth rescue | 320,000 tested, 1% active | growth rescue, % at 18.8 µM | AID 2716 | S. cerevisiae Mot1-301 growth rescue, ATP luminescence, 38.5C; percent above DMSO median, 100 means doubled;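 active = every valid replicate shows activation above 250% relative to neutral control wells; inactive = the rest, any valid replicate at or below 250%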;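 note: OY570 slx delta 5 strain wells were the positive control but not used for scaling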
# IDE inh = cellular human IDE inhibition | P14735 | HEK cells, FAbetaB cleavage, fluorescence polarization | AID 434962 | inhibition, % at 5.59 µM | 320,000 tested, 0.41% active;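 active = percent inhibition above the average of all tested compounds plus 3 SD, set per screening campaign, cut at about 16% in these data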;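 note: IDE supplied by intact live HEK cells; FP after avidin binding of uncleaved biotin substrate so inhibition keeps polarization high; 0% = DMSO wells and 100% = 60 µM reference IDE inhibitor Ii1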
# HDAC3 inhib = blocks human histone deacetylase 3; O15379; recombinant HDAC3, fluorogenic peptide/trypsin coupled, fluorescence; inhibition, % at 8.3 µM; 320,000 tested, 0.15% active; AID 2718; in the data active = inhibition above about 26%, passing the limit was not always enough
# Target sequence (O15379 whole entry, looked up): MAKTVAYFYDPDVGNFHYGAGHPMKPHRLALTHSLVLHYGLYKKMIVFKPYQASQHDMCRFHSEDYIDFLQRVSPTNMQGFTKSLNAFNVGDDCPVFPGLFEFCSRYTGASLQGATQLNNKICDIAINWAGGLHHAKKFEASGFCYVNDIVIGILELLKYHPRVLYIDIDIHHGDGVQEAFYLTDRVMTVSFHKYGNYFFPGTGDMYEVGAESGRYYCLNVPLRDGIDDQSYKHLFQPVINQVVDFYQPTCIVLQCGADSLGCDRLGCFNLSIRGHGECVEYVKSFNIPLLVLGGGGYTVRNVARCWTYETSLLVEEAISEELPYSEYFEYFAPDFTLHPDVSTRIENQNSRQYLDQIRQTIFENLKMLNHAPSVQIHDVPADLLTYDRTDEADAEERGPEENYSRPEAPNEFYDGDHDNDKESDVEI
# * marks the source's active call; other numbers are inactive results; nt = not tested or not shown; + = active, no number.
SMILES,IDE cell activ,LANA-H2B inh,Mot1-301 SUMO,IDE inh,HDAC3 inhib
COc1ccc(C(=O)Nc2cccc3c2CCCC3)c(OC)c1,nt,0,8,2,4
CC(C)(C)OC(=O)N[C@@H](Cc1ccccc1)C(=O)NCC1CCC(C(=O)N[C@@H](CC(=O)O)C(=O)O)CC1 (stereo not given in full),4,3,288,-2,-8
CCc1ccc(-c2csc3[n+]2CCN3C(C)=O)cc1,-14,-5,-10,2,1
COc1ccc(N=Nc2nc3ccc(Br)cc3n2C)cc1,28*,88*,nt,-9,-2
O=C(c1ccc([N+](=O)[O-])cc1)N1C=CC(C(F)(F)F)=NCC1,11,-4,346*,0,1
CC(C)c1ccc(C2(C)NC(=O)N(CC(=O)NC3CCCC(C)C3C)C2=O)cc1 (stereo not given),4,1,0,-2,18
CCn1c(SCC(=O)NC(=O)c2ccccc2OC)nc2ccccc21,-1,0,3,4,4
NC(=O)COC(=O)C1CSC2(c3ccc(F)cc3)CCC(=O)N12 (stereo not given),-1,3,38,5,-2
CCOc1ccc(CCNC(=O)COC(=O)c2ccc(OC)c(OC)c2OC)cc1OCC,-4,1,6,1,3
Clc1ccccc1-c1ccc2ncnc(NCc3ccc4c(c3)OCO4)c2c1,-2,0,629*,0,3
Cn1nc(C(F)(F)F)cc1-c1ccc(/C=C(\C#N)C(=O)c2ccccc2)s1,-3,20*,104,6,4
Cc1ccc(-c2cc([C@H]3[C@@H]4C=CCC[C@@]4(C)C(=O)N3Cc3ccccc3)ccc2F)cc1,5,-5,-5,3,10
COc1ccc(C2SCC(=O)N2CCc2ccc(OC)c(OC)c2)cc1 (stereo not given),-1,-3,-5,-2,-4
Cc1ccc(CN2CCN(/N=C/c3ccc(C(F)(F)F)cc3)CC2)c(C)c1,-7,12,326*,-2,-3
O=C(Cc1ccccc1)n1nc(-c2ccco2)nc1SCc1ccccc1,-2,1,19,4,6
CCC(C)(C)n1nnnc1C(c1ccc2ncccc2c1)N1CCN(c2ccc(O)cc2)CC1 (stereo not given),2,2,-8,1,-2
COc1ccc(NS(=O)(=O)c2ccc3c(c2)NC(=O)CCS3)cc1Cl,-3,-9,-11,1,-3
Cc1cccc(NC(=O)COC(=O)Cc2cccc(C(F)(F)F)c2)c1C,2,+,75,1,-5
Oc1ccc(CCNc2c3ccccc3nc3ccccc23)cc1O,-6,14*,106,0,7
CCOc1ccc(NC(=S)NCCCN2CCN(C3CCCCC3)CC2)cc1,0,+,-11,4,-1
CCOC(=O)c1nc(Nc2ccccc2C)c2ccccc2n1,3,-10,2,3,3
CCC(=O)Nc1ccc(C(=O)COC(=O)Cc2ccsc2)cc1,-1,18*,42,11,-4
CCc1ccc(N(C(C)=O)C2C=CS(=O)(=O)C2)cc1 (stereo not given),-1,0,531*,6,5
CC(C)(C)[C@]1(O)CCN2C[C@H]3c4ccccc4CCc4cccc(c43)[C@@H]2C1,1,24*,35,-1,-4
COc1ccc(NC(=O)CCNS(=O)(=O)c2ccc(C)c(C)c2)cc1OC,7,-2,-17,-4,0
SMILES,IDE cell activ,LANA-H2B inh,Mot1-301 SUMO,IDE inh,HDAC3 inhib
O=C(c1cnn(C(=O)c2ccco2)c1)c1ccccc1O,5,2,137,2,5
CCN1CCN(Cc2ccc(NC(=O)c3cc(NC(=O)c4nccnc4N)cc(OC)c3)cc2C(F)(F)F)CC1,4,1,353*,0,-4
CC(C)c1ccc(NC2CCCN(C(=O)c3ccccc3-c3ncc[nH]3)C2)cc1 (stereo not given),7,-1,-6,0,-4
O=C(c1ccc(Cn2c(=S)[nH]c3ccc(Br)cc3c2=O)cc1)N1CCN(C2CCCCC2)CC1,-3,10*,-13,5,5
C#CCOCCOCCOCCNc1nc(N2CCN(C(=O)CCCCCCCCCCNC(=O)Cn3cc(C[C@@H](C)O)nn3)CC2)nc(N2CCN(C(=O)CCCCCCCCCCNC(=O)[C@@H]([C@H](C)CC)n3cc(CCCCCN)nn3)CC2)n1,26*,0,0,10,22
CCOc1ccc(NC(=S)Nc2ccc3nsnc3c2)cc1,-3,1,31,6,11
O=C1Cn2c(nc3ccccc32)N1c1cccc(C(F)(F)F)c1,-2,15*,9,-3,-2
O=C(Cc1c(F)cccc1Cl)Nc1ccccc1C(=O)N1CCCCC1,-4,-3,-3,0,0
COc1cc(CN2CCCC(CO)(Cc3cccc(Cl)c3)C2)cc(OC)c1O (stereo not given),4,6,2,4,4
COc1ccc(C(CNC(=O)c2cc(S(=O)(=O)NCc3ccco3)ccc2C)N(C)C)cc1 (stereo not given),1,-1,2,8,-6
Nc1nc(N)c(N=O)c(OCC2CCCCC2)n1,0,0,-3,3,9
CCOc1ncccc1C(=O)OCC(=O)Nc1cccc(S(N)(=O)=O)c1,-5,0,-17,4,0
O=C(N=C1SC2CS(=O)(=O)CC2N1Cc1ccc(Cl)cc1)C1CCCO1 (stereo not given),-4,1,-2,-2,6
COc1ccc(C(=O)CN2CCN(S(=O)(=O)c3cccc([N+](=O)[O-])c3)CC2)cc1OC,-3,0,14,4,53*
CSc1ccccc1NC(=O)CSc1nnc(CNC(=O)c2ccccc2F)n1C,1,2,308*,2,2
COc1ccc(-n2nc(C(=O)NCC(=O)NC3CCCCCC3)c3ccccc3c2=O)cc1OC,4,3,288,0,-3
O=C1N(c2ccccc2)CCN1c1ccccc1,5,1,-24,4,-6
Cn1c(C(=O)O)c(CC(=O)N2CCC(Cc3ccccc3)CC2)c2ccccc21,2,-3,893*,0,5
CCNc1nc(NCC)nc(N(n2cnnc2)S(=O)(=O)c2ccc(C)cc2)n1,7,nt,310*,7,nt
Cc1nnc(Nc2ccc(S(N)(=O)=O)cc2)c2ccccc12,7,7,-8,4,3
CCCN(CC(=O)Nc1ccccc1OC)C(=O)c1ccc2ncsc2c1,4,1,-21,-4,2
C[C@]12CC[C@@H]3c4ccc(O)cc4C(=O)C[C@H]3[C@@H]1CC[C@@H]2O,2,3.5*,161,2,-1
Nc1ccccc1C(=O)N1CCC(O)(c2ccc(Cl)cc2)CC1,2,0,325*,nt,0
Cn1ccnc1Sc1ccc(C(N)=O)cc1[N+](=O)[O-],2,86*,-6,-3,10

# Bioassay records (PubChem)
